Rows were chosen to be rich in hits. Some 7.5% of all compounds tested hit in one or more screens of this group.
Vaccinia mCherry: vaccinia inhibition (mCherry reporter) | 310,000 compounds, 0.63% hits | Vaccinia virus mCherry reporter infection, fluorescence | Potency, µM (top dose mostly 36.5 µM), without a hit: at the top dose activity change, negative = inhibition, most hits filed as inhibitors; calls by dose curve; tested in A549 cells; also: potency is read from the fitted curve at half-maximal effect; nearly all actives have a fitted effect of over 35% in size
HCMV antiviral: human cytomegalovirus inhibition; HFF cells, HCMV-luciferase reporter, 72 h; stronger effect = lower value; 410,000 compounds, 4.5% hits; activity change, negative = inhibition, % at 57.5 µM; in the data active = activity change below about -60%; inconclusive = no clear call, values can overlap the other calls; inactive = above about -39%
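HFF cells seeded 16 h at 37C, treated with compounds, infected with luciferase-reporter HCMV at MOI 1 PFU/cell; luciferase read at 72 h post infection, normalized to buffer-only and Salinomycin controls.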
HCV inhibitor: blocks hepatitis C virus; Huh7.5.1 HCVcc-Cre infection, luciferase reporter, 44 h; Potency, µM (highest dose often 41.8 µM), for the others: top-dose activity change, negative = inhibition, hits mostly inhibitors; 340,000 compounds, 3.4% hits; AID 651820; also: potency is read from the fitted curve at half-maximal effect
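Infectious HCVcc-Cre (~0.5 moi) was added to cells just after compound, with cells seeded 4 h earlier at 1,000 per well. Luciferase activity after 44 h culture reported infection; substrate was incubated 15 min at room temperature before reading.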
FMDV inh: foot and mouth disease virus antiviral activity. FMDV antiviral cell-based qHTS. Potency, µM (titrated, usually from 57.9 µM), inactives show at the top dose activity change, negative = inhibition, most hits filed as inhibitors. 410,000 compounds, 1.2% hits; calls by dose curve; tested in HEK293T cells; also: read-out not given here; potency is read from the fitted curve at half-maximal effect; nearly all actives have a fitted effect of over 45% in size
Giardia FBPA inh: inhibitors of Giardia lamblia fructose-1,6-bisphosphate aldolase. AID 2451. A8B2U2. purified Giardia FBPA. 290,000 compounds, 0.71% hits. Potency, µM (highest dose often 59.6 µM), without a hit: at the top dose activity, negative = inhibition, usual class: inhibitors; also: potency is read from the fitted curve at half-maximal effect; nearly all actives have a fitted effect of over 55% in size
Target sequence (A8B2U2 whole entry, looked up): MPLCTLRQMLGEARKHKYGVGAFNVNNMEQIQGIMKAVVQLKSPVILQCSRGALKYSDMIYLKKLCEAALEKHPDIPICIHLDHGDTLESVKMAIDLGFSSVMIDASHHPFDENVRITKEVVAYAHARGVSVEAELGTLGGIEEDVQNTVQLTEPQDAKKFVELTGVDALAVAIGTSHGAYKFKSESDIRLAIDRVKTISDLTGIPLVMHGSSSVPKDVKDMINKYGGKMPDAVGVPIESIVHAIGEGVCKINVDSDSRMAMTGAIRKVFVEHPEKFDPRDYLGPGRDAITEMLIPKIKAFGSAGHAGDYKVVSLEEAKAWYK
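40 nM FBPA preincubated 10 min at RT with compound (up to 57.5 uM final), then substrate plus GAPDH/TPI/NAD/arsenate coupling and diaphorase/resazurin added. Fluorescence read after 20 min at RT, 525/598 nm.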
Vaccinia Venus: vaccinia inhibition (Venus reporter). Vaccinia virus Venus reporter expression, fluorescence. Potency, µM (highest dose often 36.5 µM), without a hit: at the highest dose activity change, negative = inhibition, most hits filed as inhibitors. 330,000 compounds, 0.46% hits. AID 720580; calls by dose curve; tested in A549 cells; also: potency is read from the fitted curve at half-maximal effect; nearly all actives have a fitted effect of over 30% in size
Active calls of the source: *; i = inactive; ? = inconclusive; . = no result shown; ! = not confirmed by another sample. Unless noted, calls follow the shape of the dose curve; as a rule, active = well fitted curve in the direction sought with a large enough effect; inconclusive = small, poorly fitted or top-dose-only effect, or another doubt; inactive = no such curve, though single readings can be large; an effect the other way counts as inactive or inconclusive. % is scaled to controls: 0 for no effect and ±100 for the full control effect.

SMILES	Vaccinia mCherry	HCMV antiviral	HCV inhibitor	FMDV inh	Giardia FBPA inh	Vaccinia Venus
c1ccc2c(c1)nc(-c1ccncc1)n2CCNc1nc(CN2CCCCC2)cs1	i	-9	9%	-22%	?	-2%
O=c1c(N2CCOCC2)c(N2CCOCC2)c1=O	.	34	8%	-14%	-1%	.
COc1ccc(CCn2c(=N)c(C(=O)NC3CCCC3)cc3c(=O)n4ccccc4nc32)cc1	-19%	-101*	?	-17%	17%	-10%
Clc1ccc(NCc2nnc3n2CCCCC3)cc1	.	-99*	6%	-15%	1%	-19%
COc1ccc(-n2cccc2/C=C/[N+](=O)[O-])cc1	i	-102*	?	28µM*	-21%	-6%
CC(C)(C)c1ccc(-n2ncc3c2CCCC3NC(=O)CN2CCCC2=O)cc1 (stereo not given)	-24%	-67*	10µM*	?	-5%	-25%
COc1ccc(-c2coc3c(C(=O)NCC4CCOCC4)cccc23)c(C)c1	i	-61*	.	?	.	?
COCCCNC(=O)Cc1c(C)c2c(cc(C)c3c(C(C)(C)C)coc32)oc1=O	.	-34	11µM*	-16%	8%	.
c1ccc(-c2ccc(-c3n(-c4ccccn4)c4ccccc4[n+]3-c3ccccn3)cc2)cc1	.	-2	?	14µM*	-29%	.
C#CCOCCOCCOCCNc1nc(N2CCN(C(=O)CCCCCCCCCCNC(=O)[C@@H](CCC(=O)O)n3cc(CCCCCN)nn3)CC2)nc(N2CCN(C(=O)CCCCCCCCCCNC(=O)[C@H](CCCCN)n3cc(C[C@@H](C)CC)nn3)CC2)n1	i	.	-20%	-25%	.	?
Cc1c(C(=O)Nc2ccc(F)cc2)nnn1-c1cccc(C(F)(F)F)c1	-17%	-88*	?	-16%	-10%	-20%
COc1ccc(Cn2c(C(=O)O)c(CNC3CCCCCC3)c3ccc(OC)cc32)cc1	-19%	-100*	.	-3%	.	-6%
Cc1cccc(-n2c(SCC(=O)N3CCN(c4ccccn4)CC3)nnc2N2CCOCC2)c1	.	-6	-4%	-17%	.	.
CCCC1NC(=S)N(C2CCCCC2)C1=O (stereo not given)	-19%	14	4%	-3%	2%	-14%
NS(=O)(=O)c1ccc(N2N=C(c3ccccc3)CC2c2ccccc2Br)cc1 (stereo not given)	?	-12	-40%	-27%	.	-19%
COc1cc(Nc2cc3c(cn2)cc(-c2cnn(C)c2)n3Cc2ccccc2)cc(OC)c1OC	.	-74*	.	.	.	.
CCCNC(=O)C1(C)CCCN(C(=O)COc2ccc(Cl)cc2Cl)C1 (stereo not given)	-2%	-100*	.	-25%	.	-6%
C=CCc1c(C)nc2nc(SCC(=O)Nc3cccc(Cl)c3)nn2c1C	-25%	?	.	?	.	-24%
COc1cc(C(=O)OCC(=O)N2c3ccccc3NC(=O)C2(C)C)ccc1OCC(C)C	-21%	-12	6.3µM*	?	.	?
Cc1ccc(CNC(=O)Cn2ncc3c([nH]c4ccc(C)cc43)c2=O)cc1	-11%	2	.	3%	.	-9%
COc1ccccc1N1CCN(C(CNC(=O)C(=O)NCCc2ccccc2)c2cccnc2)CC1 (stereo not given)	-30%	-40	.	25µM*	.	-30%
Cc1cc[n+](CCC2CCCCC2)c2ccccc12	?	.	.	.	.	-38%
COc1ccc(/C=C/c2c(-c3ccccc3OC)sc3ccccc23)cc1OC	?	15	?	-2%	.	-5%
Cc1cc(C(=O)OCc2nnc(-c3ccccc3)o2)c(C)n1-c1ccccc1	.	-3	14µM*	?	-9%	?
Cc1ncc2c(c1O)COP(=O)(O)OC2	.	.	.	0%	5%	.
SMILES	Vaccinia mCherry	HCMV antiviral	HCV inhibitor	FMDV inh	Giardia FBPA inh	Vaccinia Venus
CCOc1ccccc1NC(=O)COc1coc(CN2CCc3ccccc32)cc1=O	-24%	5	7.9µM*	-2%	.	-21%
CCOCCn1ccc2c(OCC(=O)Nc3cc(C)cc(C)c3)cccc2c1=O	0%	8	.	-20%	.	10%
Fc1ccc(-c2noc3ncnc(NCCCN4CCN(c5ccccc5)CC4)c23)cc1	-5%	-24	.	-29%	.	-9%
COC1=C(Nc2ccc(OC)cc2)C(=O)c2ccccc2C1=O	?	6	3%	31%	?	?
COc1cccc(CNC(=O)c2ccc3c(c2)nc2n3CCC(C)C2)c1OC (stereo not given)	-12%	-10	.	17%	.	-16%
S=C(Nc1ccc(Cl)cc1)c1nc2ccccc2[nH]1	?	-36	11µM*	-23%	?	-29%
O=C(N/C(=C/c1ccc(F)cc1)C(=O)N1CCOCC1)c1ccccc1	-10%	54	19%	-17%	3%	-1%
CCCN1C(=O)CC[C@@H](S(=O)(=O)c2ccccc2)[C@@H]1c1ccccc1	.	-9	.	.	.	.
O=C(Nc1ccccc1)Nc1ccc(-n2ccc(C(F)(F)F)n2)cc1	.	4	?	72%	2%	.
CC(C)c1ccc2[nH]c3c(c2c1)CCC/C3=N\NC(=O)c1ccncc1	-7%	-16	0.35µM*	?	-8%	?
COc1cc(/C=C(/C(=O)c2cccs2)c2nc3ccccc3[nH]2)ccc1O	.	-99*	?	25µM*	12%	.
Cc1ccc2c(c1)N(S(=O)(=O)c1cc(-c3onc(C)c3C)ccc1C)CCO2	-24%	-67*!	5µM*	?	4%	-19%
COC(=O)C1=C(C)NC(C)=C(C(=O)OC)C1C(=O)OCC(=O)NC1CCCCC1C (stereo not given)	i	3	.	-6%	.	2%
Cc1ccc(CC(=O)Nc2ccc3c(c2)N(C)C(=O)c2ccccc2S3)cc1	-7%	?	.	-17%	.	-12%
Nc1ccn(CC(=O)NCc2ccc3[nH]ccc3c2)c(=O)n1	i	3	17%	-8%	.	-3%
CS(=O)(=O)N1CCN(c2ccc(NC(=S)NC(=O)c3ccccc3[N+](=O)[O-])cc2)CC1	i	-30	13µM*	?	-4%	-9%
COc1ccc(/C=C/C(=O)NCC2Cc3cc(Cl)cc(-c4ncccn4)c3O2)cc1 (stereo not given)	-8%	.	.	0%	.	-7%
CN(C)S(=O)(=O)c1ccc(C(=O)NNC(=O)C23CC4CC(CC(C4)C2)C3)cc1	-15%	-29	2%	-5%	.	-21%
COCCCNC(=O)C1CCN(C(=O)c2ccc(-n3ccc4ccccc43)s2)CC1	-13%	10	.	17%	.	-6%
Cn1cc(CN2CCC(Oc3ccc(C(=O)N4CCCCC4)cc3)CC2)cn1	-15%	35	10%	-18%	2%	-9%
COCCn1ccc2c(OCC(=O)NCc3ccc(F)cc3)cccc2c1=O	-9%	6	.	-20%	.	-5%
O=C(CNc1cccc([N+](=O)[O-])c1)N/N=C/c1ccc(F)cc1	-10%	-63*	-5%	-3%	0%	-1%
O=C(NCCN1C(=O)S/C(=C\c2ccc(F)cc2)C1=O)c1cccc(S(=O)(=O)N2CCOCC2)c1	-29%	8	10µM*	-11%	-12%	-11%

Compound activity from PubChem BioAssay.
